Source: the supplement of paper PMC10849652
Targets with a hit are over-represented here; the source holds about 7,900 in all. About 0.6% of all pairs of compound and target were hits. A number with no mark means an inactive call.

Assays:
Test in all cases: log2 fold change, soluble protein after heating vs DMSO (PISA); higher = thermal stabilisation; K562 cells, 10 uM, 30 min; active = over 0.2 and 3.5 SD of the protein, either way, in both replicates (recomputed)
IRAK-1-4 Inhibitor I = compound: C1COCCN1CCN2C3=CC=CC=C3N=C2NC(=O)C4=CC(=CC=C4)[N+](=O)[O-] [IRAK-1-4 Inhibitor I]
Summary of the method: (§1)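 Soluble protein was defined as the supernatant after 21,000xg for 90 min. It came from K562 cells at 2×10^6 cells/mL given 10 μM compound for 30 min, heated in aliquots for 3 min across 48°C-58°C, pooled, and extracted in PBS with 0.5% NP-40 at 4°C, and was quantified by TMTpro 16plex LC-MS/MS with equalised channel sums. Thermal stability against control samples, from duplicates, is reported as log2 fold change.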

ibrutinib = compound: C=CC(=O)N1CCC[C@@H](n2nc(-c3ccc(Oc4ccccc4)cc3)c3c(N)ncnc32)C1 [ibrutinib]
Summary of the method: as §1

[1] = compound: CC(=O)c1cnc2ccc(-c3cc(Cl)c(O)c(Cl)c3)nc2c1N[C@H]1CC[C@H](CN(C)C)CC1
Summary of the method: as §1

ralimetinib = compound: CC(C)(C)Cn1c(N)nc2ccc(-c3[nH]c(C(C)(C)C)nc3-c3ccc(F)cc3)nc21 [ralimetinib]
Summary of the method: as §1

[2] = compound: CC(C)(O)CC(=O)NCCn1ccc2ncnc(Nc3ccc(Oc4cccc(C(F)(F)F)c4)c(Cl)c3)c21
Summary of the method: as §1

[3] = compound: CC(C)C1=C2N=C(C=C(N2N=C1)NCC3=CC=CC=C3)NCCCCCCN
Summary of the method: as §1

[4] = compound: CC(C)C[C@@H](C=O)NC(=O)[C@H](CC(C)C)NC(=O)[C@H](CC(C)C)NC(=O)OCc1ccccc1
Summary of the method: as §1

pinometostat = compound: CC(C)N(C[C@H]1O[C@@H](n2cnc3c(N)ncnc32)[C@H](O)[C@@H]1O)[C@H]1C[C@@H](CCc2nc3cc(C(C)(C)C)ccc3[nH]2)C1 [pinometostat]
Summary of the method: as §1

[5] = compound: CC1=C(C(CC(=O)N1)C2=CC=C(C=C2)C(F)(F)F)C(=O)NC3=C(C=C4C(=C3)C=NN4)F
Summary of the method: as §1

[6] = compound: CC1=C(C2=C(C=C1)C(=O)C3=CC=CC=C3N2CCCN)C
Summary of the method: as §1

[7] = compound: CC1=C(C=C(C=C1)NC(=O)C2=CC(=CC=C2)C(C)(C)C#N)NC3=CC4=C(C=C3)N=CN(C4=O)C
Summary of the method: as §1

[8] = compound: CC1=C(C=C(C=C1)NC(=O)C2=CC(=CC=C2)N(C)C)NC(=O)C3=CC=C(C=C3)O
Summary of the method: as §1

[9] = compound: CC1=CC=C(C=C1)SC2=C3C=C(SC3=CN=C2)C(=O)N
Summary of the method: as §1

[10] = compound: CC1=NC(=CC=C1)C2=C(N=C(N2)C(C)(C)C)C3=CC4=NC=CN=C4C=C3
Summary of the method: as §1

Nexturastat A = compound: CCCCN(Cc1ccc(C(=O)NO)cc1)C(=O)Nc1ccccc1 [Nexturastat A]
Summary of the method: as §1

vemurafenib = compound: CCCS(=O)(=O)Nc1ccc(F)c(C(=O)c2c[nH]c3ncc(-c4ccc(Cl)cc4)cc23)c1F [vemurafenib]
Summary of the method: as §1

[11] = compound: CCCS(=O)(=O)Nc1ccc(F)c(C(=O)c2c[nH]c3ncc(Cl)cc23)c1F
Summary of the method: as §1

[12] = compound: CCCc1cc(C)[nH]c(=O)c1CNC(=O)c1cc(-c2ccnc(N3CCN(C)CC3)c2)cc2c1cnn2C(C)C
Summary of the method: as §1

givinostat = compound: CCN(CC)Cc1ccc2cc(COC(=O)Nc3ccc(C(=O)NO)cc3)ccc2c1 [givinostat]
Summary of the method: as §1

barasertib = compound: CCN(CCCOc1ccc2c(Nc3cc(CC(=O)Nc4cccc(F)c4)[nH]n3)ncnc2c1)CCOP(=O)(O)O [barasertib]
Summary of the method: as §1

UniProt Q9NSI8, sequence (Q9NSI8 whole entry, looked up): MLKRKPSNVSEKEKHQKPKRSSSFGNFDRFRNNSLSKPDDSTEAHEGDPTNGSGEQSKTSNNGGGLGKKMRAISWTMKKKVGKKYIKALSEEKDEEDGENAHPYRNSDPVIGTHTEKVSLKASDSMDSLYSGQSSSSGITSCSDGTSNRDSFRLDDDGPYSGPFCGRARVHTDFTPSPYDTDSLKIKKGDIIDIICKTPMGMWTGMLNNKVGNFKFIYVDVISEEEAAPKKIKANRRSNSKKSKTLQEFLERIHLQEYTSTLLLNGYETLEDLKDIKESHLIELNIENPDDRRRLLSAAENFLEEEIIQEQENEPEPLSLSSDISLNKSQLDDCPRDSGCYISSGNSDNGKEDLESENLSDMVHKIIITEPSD
UniProt Q15436, sequence (Q15436 whole entry, looked up): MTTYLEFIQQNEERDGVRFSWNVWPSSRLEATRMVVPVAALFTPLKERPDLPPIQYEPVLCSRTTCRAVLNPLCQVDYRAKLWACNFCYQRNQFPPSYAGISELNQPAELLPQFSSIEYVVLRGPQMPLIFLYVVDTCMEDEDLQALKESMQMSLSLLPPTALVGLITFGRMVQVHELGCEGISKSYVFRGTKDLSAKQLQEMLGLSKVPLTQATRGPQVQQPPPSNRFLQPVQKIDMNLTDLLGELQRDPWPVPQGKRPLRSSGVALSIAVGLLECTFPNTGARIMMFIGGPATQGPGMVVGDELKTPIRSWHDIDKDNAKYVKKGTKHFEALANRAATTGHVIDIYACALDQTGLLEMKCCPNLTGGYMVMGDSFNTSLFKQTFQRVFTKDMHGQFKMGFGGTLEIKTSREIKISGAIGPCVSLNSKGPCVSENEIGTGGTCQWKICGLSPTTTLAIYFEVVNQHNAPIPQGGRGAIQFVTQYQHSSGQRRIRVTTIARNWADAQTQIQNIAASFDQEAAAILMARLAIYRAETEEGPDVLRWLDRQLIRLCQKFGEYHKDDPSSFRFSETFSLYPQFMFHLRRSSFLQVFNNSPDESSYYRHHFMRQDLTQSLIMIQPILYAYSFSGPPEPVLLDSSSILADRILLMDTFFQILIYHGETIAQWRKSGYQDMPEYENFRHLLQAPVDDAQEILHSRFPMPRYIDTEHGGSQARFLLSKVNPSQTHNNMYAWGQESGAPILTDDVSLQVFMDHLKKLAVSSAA
UniProt Q8IZQ5, sequence (Q8IZQ5 whole entry, looked up): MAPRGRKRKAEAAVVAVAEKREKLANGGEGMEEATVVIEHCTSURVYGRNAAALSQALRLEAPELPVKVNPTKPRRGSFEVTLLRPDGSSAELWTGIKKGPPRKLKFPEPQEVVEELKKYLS
UniProt P49792, sequence (P49792 whole entry, looked up): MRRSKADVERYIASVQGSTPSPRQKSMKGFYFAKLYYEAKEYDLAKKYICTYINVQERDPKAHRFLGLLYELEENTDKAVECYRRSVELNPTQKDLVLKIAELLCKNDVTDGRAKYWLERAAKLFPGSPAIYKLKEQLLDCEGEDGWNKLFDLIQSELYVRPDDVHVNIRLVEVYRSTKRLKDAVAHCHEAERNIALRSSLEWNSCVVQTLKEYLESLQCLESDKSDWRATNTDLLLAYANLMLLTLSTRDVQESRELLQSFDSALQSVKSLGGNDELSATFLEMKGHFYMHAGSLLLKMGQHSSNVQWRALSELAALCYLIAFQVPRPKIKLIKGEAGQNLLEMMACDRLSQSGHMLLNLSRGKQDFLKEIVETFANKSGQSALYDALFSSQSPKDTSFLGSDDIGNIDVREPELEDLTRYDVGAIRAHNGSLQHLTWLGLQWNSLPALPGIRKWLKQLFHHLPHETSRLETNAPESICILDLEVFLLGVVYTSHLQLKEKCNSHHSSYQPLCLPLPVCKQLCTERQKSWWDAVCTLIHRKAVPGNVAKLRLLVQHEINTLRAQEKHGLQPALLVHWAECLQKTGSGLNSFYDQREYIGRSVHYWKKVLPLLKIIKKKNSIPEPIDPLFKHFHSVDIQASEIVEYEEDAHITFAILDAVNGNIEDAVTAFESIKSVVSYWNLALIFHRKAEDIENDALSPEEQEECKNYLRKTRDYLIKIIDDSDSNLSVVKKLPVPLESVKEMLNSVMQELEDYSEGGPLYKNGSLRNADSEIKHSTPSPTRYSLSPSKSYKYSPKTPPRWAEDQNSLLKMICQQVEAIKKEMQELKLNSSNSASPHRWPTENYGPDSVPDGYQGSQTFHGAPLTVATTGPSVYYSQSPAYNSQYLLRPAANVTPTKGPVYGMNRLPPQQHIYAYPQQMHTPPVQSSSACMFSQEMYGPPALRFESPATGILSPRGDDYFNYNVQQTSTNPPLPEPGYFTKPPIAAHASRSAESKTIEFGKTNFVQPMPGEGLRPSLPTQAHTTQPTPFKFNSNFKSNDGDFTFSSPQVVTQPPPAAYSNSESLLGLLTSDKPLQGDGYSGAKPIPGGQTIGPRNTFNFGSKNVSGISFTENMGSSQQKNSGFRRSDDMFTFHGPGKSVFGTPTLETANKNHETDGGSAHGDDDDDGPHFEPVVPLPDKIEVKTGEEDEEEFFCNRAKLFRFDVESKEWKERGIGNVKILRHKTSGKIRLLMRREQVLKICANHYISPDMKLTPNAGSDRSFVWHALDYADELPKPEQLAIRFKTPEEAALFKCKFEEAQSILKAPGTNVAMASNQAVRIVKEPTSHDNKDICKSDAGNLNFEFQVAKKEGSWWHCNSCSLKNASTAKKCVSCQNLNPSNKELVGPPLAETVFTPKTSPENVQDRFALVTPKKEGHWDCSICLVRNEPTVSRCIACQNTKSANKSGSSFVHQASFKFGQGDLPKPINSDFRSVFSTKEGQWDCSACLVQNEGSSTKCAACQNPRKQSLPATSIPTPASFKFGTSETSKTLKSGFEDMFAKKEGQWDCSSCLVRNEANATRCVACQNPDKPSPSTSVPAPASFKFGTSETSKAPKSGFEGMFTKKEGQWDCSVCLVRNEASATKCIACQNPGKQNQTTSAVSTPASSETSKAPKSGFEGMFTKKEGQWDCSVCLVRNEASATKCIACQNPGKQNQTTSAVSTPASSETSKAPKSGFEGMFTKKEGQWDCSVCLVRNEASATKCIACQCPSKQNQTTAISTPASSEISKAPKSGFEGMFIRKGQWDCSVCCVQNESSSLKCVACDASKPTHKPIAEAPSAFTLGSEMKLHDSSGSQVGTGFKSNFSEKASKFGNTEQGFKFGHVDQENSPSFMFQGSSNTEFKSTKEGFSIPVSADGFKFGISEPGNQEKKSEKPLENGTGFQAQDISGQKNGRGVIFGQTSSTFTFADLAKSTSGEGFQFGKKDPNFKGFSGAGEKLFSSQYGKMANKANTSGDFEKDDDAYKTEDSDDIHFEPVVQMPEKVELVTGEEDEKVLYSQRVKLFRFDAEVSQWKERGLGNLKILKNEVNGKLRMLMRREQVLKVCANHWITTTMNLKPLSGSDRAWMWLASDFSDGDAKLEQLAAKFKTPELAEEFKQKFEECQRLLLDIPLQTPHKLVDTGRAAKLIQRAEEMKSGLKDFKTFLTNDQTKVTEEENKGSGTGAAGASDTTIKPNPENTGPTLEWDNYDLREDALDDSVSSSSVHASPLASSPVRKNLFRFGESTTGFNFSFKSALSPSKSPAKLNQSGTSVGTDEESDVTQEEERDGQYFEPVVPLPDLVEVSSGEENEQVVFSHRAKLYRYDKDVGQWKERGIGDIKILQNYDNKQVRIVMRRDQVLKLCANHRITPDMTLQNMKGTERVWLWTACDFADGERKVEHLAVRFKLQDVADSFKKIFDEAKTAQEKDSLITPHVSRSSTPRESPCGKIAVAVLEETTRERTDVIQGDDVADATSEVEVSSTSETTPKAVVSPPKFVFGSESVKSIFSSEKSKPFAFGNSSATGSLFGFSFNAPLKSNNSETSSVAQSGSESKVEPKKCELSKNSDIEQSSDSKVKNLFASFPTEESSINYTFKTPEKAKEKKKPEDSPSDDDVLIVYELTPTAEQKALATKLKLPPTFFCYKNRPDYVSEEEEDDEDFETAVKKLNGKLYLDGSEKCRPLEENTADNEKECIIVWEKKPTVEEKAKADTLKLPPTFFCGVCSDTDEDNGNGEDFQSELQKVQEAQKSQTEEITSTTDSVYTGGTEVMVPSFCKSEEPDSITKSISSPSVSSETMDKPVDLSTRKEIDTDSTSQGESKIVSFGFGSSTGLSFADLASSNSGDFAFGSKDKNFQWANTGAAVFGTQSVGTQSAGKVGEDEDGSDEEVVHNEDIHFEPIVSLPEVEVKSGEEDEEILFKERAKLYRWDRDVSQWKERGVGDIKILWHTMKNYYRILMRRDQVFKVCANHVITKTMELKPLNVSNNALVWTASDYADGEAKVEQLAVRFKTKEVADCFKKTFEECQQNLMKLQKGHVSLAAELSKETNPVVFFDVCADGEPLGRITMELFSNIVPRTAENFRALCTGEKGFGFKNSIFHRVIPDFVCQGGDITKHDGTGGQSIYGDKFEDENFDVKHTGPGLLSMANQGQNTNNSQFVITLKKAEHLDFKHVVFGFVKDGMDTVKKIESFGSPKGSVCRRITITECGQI
UniProt Q5TA31, sequence (Q5TA31 whole entry, looked up): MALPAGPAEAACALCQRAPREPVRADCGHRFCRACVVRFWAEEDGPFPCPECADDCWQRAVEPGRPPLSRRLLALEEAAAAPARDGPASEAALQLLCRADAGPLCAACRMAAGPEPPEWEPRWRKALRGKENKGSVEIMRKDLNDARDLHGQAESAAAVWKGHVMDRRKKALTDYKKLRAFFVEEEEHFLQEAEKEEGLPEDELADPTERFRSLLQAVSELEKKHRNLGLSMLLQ
UniProt O95059, sequence (O95059 whole entry, looked up): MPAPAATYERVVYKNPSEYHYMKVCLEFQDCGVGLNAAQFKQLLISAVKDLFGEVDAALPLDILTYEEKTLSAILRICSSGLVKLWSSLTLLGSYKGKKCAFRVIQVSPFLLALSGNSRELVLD
UniProt P51148, sequence (P51148 whole entry, looked up): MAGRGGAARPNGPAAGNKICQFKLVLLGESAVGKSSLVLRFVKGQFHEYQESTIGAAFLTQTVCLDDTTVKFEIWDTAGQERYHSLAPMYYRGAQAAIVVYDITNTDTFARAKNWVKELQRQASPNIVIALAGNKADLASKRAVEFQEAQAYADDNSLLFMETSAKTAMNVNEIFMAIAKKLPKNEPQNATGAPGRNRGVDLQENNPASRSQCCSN

| Target | log2 fold change (IRAK-1-4 Inhibitor I) | log2 fold change (ibrutinib) | log2 fold change [1] | log2 fold change (ralimetinib) | log2 fold change [2] | log2 fold change [3] | log2 fold change [4] | log2 fold change (pinometostat) | log2 fold change [5] | log2 fold change [6] | log2 fold change [7] | log2 fold change [8] | log2 fold change [9] | log2 fold change [10] | log2 fold change (Nexturastat A) | log2 fold change (vemurafenib) | log2 fold change [11] | log2 fold change [12] | log2 fold change (givinostat) | log2 fold change (barasertib) |
| --- | --- | --- | --- | --- | --- | --- | --- | --- | --- | --- | --- | --- | --- | --- | --- | --- | --- | --- | --- | --- |
| SAMSN1 isoform 3 (UniProt Q9NSI8) | 0.028 | -0.021 | -0.125 | -0.016 | -0.034 | -0.095 | 0.041 | 0.014 | 0.023 | 0.008 | 0.014 | -0.011 | 0.029 | 0.017 | -0.027 | -0.001 | 0.029 | 0 | 0.02 | 0.042 |
| RAB3GAP2 (UniProt Q9H2M9) | -0.079 | -0.016 | -0.031 | 0.03 | 0 | -0.26 (active) | 0.026 | 0.115 | 0.004 | -0.016 | -0.001 | -0.018 | 0.017 | -0.029 | 0.215 | 0.06 | 0.026 | 0.092 | 0.106 | 0.068 |
| SEC23A (UniProt Q15436) | 0.06 | 0 | 0.077 | 0.026 | -0.123 | -0.014 | -0.006 | -0.004 | 0.024 | 0.121 | 0.005 | -0.067 | -0.027 | -0.041 | 0.008 | 0.049 | 0.06 | 0.003 | -0.025 | 0.027 |
| RBM4 (UniProt Q9BWF3) | -0.038 | -0.023 | -0.083 | 0.099 | 0.019 | -0.136 | 0.074 | 0.076 | 0.007 | -0.027 | -0.041 | -0.033 | -0.061 | -0.034 | 0.081 | 0.01 | 0.052 | 0.003 | 0.071 | 0.018 |
| RPP14 (UniProt O95059) | -0.035 | 0.073 | -0.021 | 0.009 | 0.051 | -0.021 | 0 | 0.021 | 0.041 | -0.04 | 0.086 | 0.01 | -0.031 | -0.015 | 0.129 | -0.004 | 0.004 | -0.037 | -0.116 | -0.087 |
| SCAF8 isoform 2 (UniProt Q9UPN6) | 0.035 | -0.057 | -0.145 | -0.054 | -0.169 | -0.417 (active) | 0.23 | 0.065 | -0.05 | 0.138 | 0.048 | 0.002 | -0.03 | 0.076 | 0 | -0.001 | 0.004 | -0.013 | 0.038 | 0.067 |
| RAB5C isoform 2 (UniProt P51148) | 0.015 | 0.017 | 0.039 | 0.027 | -0.012 | 0.064 | -0.042 | -0.028 | 0.028 | -0.032 | 0.069 | -0.02 | 0.02 | 0.01 | -0.029 | 0.015 | 0.008 | -0.017 | 0.006 | -0.031 |
| RPS4X (UniProt P62701) | -0.129 | 0.025 | 0.126 | 0.106 | 0.003 | -0.025 | 0.074 | 0.273 | 0.048 | -0.679 (active) | 0.019 | 0 | -0.027 | -0.055 | 0.214 | -0.106 | -0.08 | 0.213 | 0.021 | -0.101 |
| RNF187 (UniProt Q5TA31) | 0.059 | 0.045 | -0.124 | 0.039 | 0.024 | 0.077 | 0.424 (active) | -0.075 | 0.046 | -0.226 | -0.074 | -0.102 | 0.048 | -0.005 | 0.085 | -0.106 | 0.039 | 0 | 0.036 | 0.041 |
| RANBP2 (UniProt P49792) | 0.024 | 0.035 | 0.081 | 0.022 | -0.043 | -0.136 | 0.024 | -0.017 | 0.169 | 0.076 | 0.089 | -0.07 | -0.041 | 0.04 | 0.221 | -0.086 | 0.03 | -0.072 | 0.046 | 0.036 |
| ROR2 (UniProt Q01974) | -0.003 | -0.014 | -0.72 (active) | 0.045 | -0.058 | -0.018 | -0.001 | 0.045 | -0.059 | 0.115 | 0.022 | -0.061 | 0.001 | -0.009 | -0.109 | 0.018 | 0.007 | 0.078 | 0.033 | 0.003 |
| RAC3 (UniProt P60763) | 0.115 | 0.022 | 0.104 | -0.008 | 0.032 | 0.082 | -0.009 | -0.081 | 0.003 | 0.102 | 0.025 | -0.021 | 0.084 | -0.004 | -0.042 | 0.006 | -0.006 | -0.044 | -0.037 | -0.015 |
| SELENOH (UniProt Q8IZQ5) | -0.018 | -0.039 | 0.13 | 0.086 | -0.017 | 0.059 | -0.012 | -0.012 | -0.052 | 0.057 | 0.09 | -0.011 | 0.023 | -0.035 | 0.089 | 0.042 | 0.007 | 0.075 | 0.024 | -0.031 |
| SHCBP1 (UniProt Q8NEM2) | -0.11 | -0.072 | -0.013 | 0.025 | -0.121 | -0.516 (active) | 0.012 | 0.066 | 0.074 | 0.02 | 0 | -0.032 | 0 | 0.07 | 0.047 | 0.102 | 0.027 | -0.014 | 0.018 | 0.117 |
| SERINC1 (UniProt Q9NRX5) | 0 | 0.023 | 0 | -0.106 | -0.235 | -0.568 (active) | 0.095 | -0.022 | 0.038 | 0 | 0.044 | -0.048 | 0.372 | -0.021 | 0.053 | -0.083 | -0.018 | -0.874 (active) | 0.05 | 0.002 |
| RFC3 (UniProt P40938) | 0.003 | 0.025 | -0.101 | 0.021 | -0.087 | -0.012 | -0.047 | -0.057 | 0 | 0.09 | -0.003 | -0.031 | 0.05 | 0.058 | -0.032 | 0.048 | 0.101 | 0 | -0.007 | -0.011 |
